Measurements reported in article PMC5913336, “True equilibrium measurement of transcription factor-DNA binding affinities using automated polarization microscopy”.

Each sequence was assayed against Kr (Drosophila melanogaster, UniProt P07247 220-332) (assay: FP; 20 mM Tris-acetate pH 7.0, 50 "nM" NaCl as printed (probably mM), 0.01% Tween 20, 0.1 mM DTT; conventional titration). Conditions: tags: N-GST (pGEX-6P-1, kept); dsDNA, one strand shown.
Chain of Kr (P07247 220-332): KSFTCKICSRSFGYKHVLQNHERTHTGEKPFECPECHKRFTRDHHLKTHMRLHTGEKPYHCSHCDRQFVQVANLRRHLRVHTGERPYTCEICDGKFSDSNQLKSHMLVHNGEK

Row | Sequence | binding signal | Kd [nM]
1 | TTGAGGGATAA | 1.82 Kd / Kd of best base at the position | 
2 | TTGAGGTATTA | 13.8 Kd / Kd of best base at the position | 
3 | TAGAGGGATTA | 1.67 Kd / Kd of best base at the position | 
4 | TTCAGGGATTA | 4.61 Kd / Kd of best base at the position | 
5 | TTGAGAGATTA | 15.7 Kd / Kd of best base at the position | 
6 | TTGAGGGGTTA | 1.22 Kd / Kd of best base at the position | 
7 | TTGAGGGATTG | 1.33 Kd / Kd of best base at the position | 
8 | TTGCGGGATTA | 12.2 Kd / Kd of best base at the position | 
9 | TTGAGGGCTTA | 2.19 Kd / Kd of best base at the position | 
10 | TTGAGGGATTC | 2.58 Kd / Kd of best base at the position | 
11 | TTGAGGGATTA |  | ~0.2
12 | TTGAGGCATTA | 267 Kd / Kd of best base at the position | 
13 | TTGAGGGACTA | 3.27 Kd / Kd of best base at the position | 
14 | TTGAGTGATTA | 37.9 Kd / Kd of best base at the position | 
15 | TTGAGGGTTTA | 9.26 Kd / Kd of best base at the position | 
16 | TCGAGGGATTA | 1.5 Kd / Kd of best base at the position | 
17 | TTGAAGGATTA | 1.22 Kd / Kd of best base at the position | 

Row | Sequence | binding signal | Kd [nM]
18 | TTAAGGGATTA | 1.14 Kd / Kd of best base at the position | 
19 | TTGGGGGATTA | 16.7 Kd / Kd of best base at the position | 
20 | TTGAGGGATGA | 1.78 Kd / Kd of best base at the position | 
21 | TTGAGGGATCA | 4.06 Kd / Kd of best base at the position | 
22 | TTGATGGATTA | 4.9 Kd / Kd of best base at the position | 
23 | TTGACGGATTA | 2.29 Kd / Kd of best base at the position | 
24 | TTTAGGGATTA | 4.08 Kd / Kd of best base at the position | 
25 | GTGAGGGATTA | 1.3 Kd / Kd of best base at the position | 
26 | TTGAGGGAATA | 4.25 Kd / Kd of best base at the position | 
27 | CTGAGGGATTA | 1.7 Kd / Kd of best base at the position | 
28 | TTGAGGGAGTA | 2.01 Kd / Kd of best base at the position | 
29 | TTGAGGAATTA | 2.59 Kd / Kd of best base at the position | 
30 | TGGAGGGATTA | 1.3 Kd / Kd of best base at the position | 
31 | TTGAGGGATTT | 1.61 Kd / Kd of best base at the position | 
32 | TTGAGCGATTA | 27.9 Kd / Kd of best base at the position | 
33 | TTGTGGGATTA | 3.61 Kd / Kd of best base at the position | 
34 | ATGAGGGATTA | 1.06 Kd / Kd of best base at the position | 

Each sequence was assayed against T1, Cad (Drosophila melanogaster, UniProt P09085 273-344) in the same assay as above. Conditions: tags: N-GST (pGEX-6P-1, kept); dsDNA, one strand shown.
T1 sequence: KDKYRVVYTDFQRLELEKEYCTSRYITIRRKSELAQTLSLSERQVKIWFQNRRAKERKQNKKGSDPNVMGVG

Row | Sequence | binding signal
35 | CACTTTTTCTA | 287 Kd / Kd of best base at the position
36 | CACTTCTTATA | 16.8 Kd / Kd of best base at the position
37 | CACTTTTTATG | 2.2 Kd / Kd of best base at the position
38 | CACGTTTTATA | 5.5 Kd / Kd of best base at the position
